Experimental findings from PubChem BioAssay (NCI) are described below.

Holding throughout (assay): NCI-60 one-dose screen, 48 h (100 = growth as untreated, 0 = no growth, -100 = all killed)
In one assay the test system is NCI-H23 lung. The settings on record: 10 µM unless noted.
A further assay relates to NCI-H226 lung. To be noted: 10 µM unless noted.
The next assay concerns NCI-H322M lung. The settings on record: 10 µM unless noted.
The subject of another assay is HOP-62 NSCLC. To be noted: 10 µM unless noted.
Another assay relates to NCI-H460 lung. The settings on record: 10 µM unless noted.
In a further assay the test system is HOP-92 NSCLC. The settings on record: 10 µM.
The next assay deals with NCI-H522 lung. The settings on record: 10 µM unless noted.
The test system of a further assay is A549/ATCC NSCLC. The settings on record: 10 µM unless noted.
Another assay deals with 786-0 renal. The settings on record: 10 µM unless noted.
In another assay the test system is COLO 205 colon. To be noted: 10 µM unless noted.
A further assay has as its system DU-145 prostate. The settings on record: 10 µM unless noted.
Another assay has as its system K-562 leukemia. The settings on record: 10 µM unless noted.
For a further assay, the system named is MALME-3M melanoma. The settings on record: 10 µM unless noted.
The subject of a further assay is MDA-MB-231 breast. To be noted: 10 µM unless noted.
In another assay the test system is SF-268 CNS. To be noted: 10 µM unless noted.
Another assay relates to SF-295 CNS. The settings on record: 10 µM unless noted.
A further assay has as its system SF-539 CNS. To be noted: 10 µM unless noted.
The test system of a further assay is UACC-257 melanoma. The settings on record: 10 µM unless noted.

About 83,000 compounds went through this panel and 20% of them were active in at least one assay; those are over-represented in the sample as a whole.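 Results are percent growth after 48 hours of single-concentration exposure. 100 means growth as in untreated cells, lower positive values show inhibition; negative values down to -100 show cell death.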 Values without a mark were called inactive. Calls of active or inactive are those of the source. Rule for the calls: active = growth percent below 10; inactive = the rest.

With `NC(N)=Nc1ccc(Oc2cccc(NC(N)=Nc3ccc(Br)c(C(F)(F)F)c3)c2)cc1`, the growth in the assay on NCI-H23 lung was 54.4%; with NCI-H226 lung, 68.6%; in the assay on NCI-H322M lung, 57.8%; in the assay on HOP-62 NSCLC, 53.3%; in the assay on NCI-H460 lung it was 24.3%; in the assay on HOP-92 NSCLC, 10.5%. In addition, the growth in the assay on NCI-H522 lung was 35.7%; in the assay with A549/ATCC NSCLC, 41.7%; with 786-0 renal it was 76.5%; with COLO 205 colon, 27.9%; in the assay on DU-145 prostate, 72.6%; with K-562 leukemia it was 29.3%. The growth with MALME-3M melanoma is 67.5%; in the assay on MDA-MB-231 breast, 61.4%; in the assay on SF-268 CNS, 18.8%; in the assay with SF-295 CNS, 40.5%; with SF-539 CNS it was 39.8%; in the assay on UACC-257 melanoma, 54.8%.
For `CCOC(=O)C(=O)CC(=O)N1C(=S)NC(=O)C1CC(C)C` (centres undefined), the growth in the assay with NCI-H23 lung is 88.3%; with NCI-H226 lung it was 99.1%; in the assay with NCI-H322M lung, 96.8%; in the assay with HOP-62 NSCLC it was 101%; in the assay on NCI-H460 lung it was 110%; in the assay on HOP-92 NSCLC, 99.6%. In addition, the growth in the assay on NCI-H522 lung is 100%; in the assay with A549/ATCC NSCLC it was 103%; in the assay on 786-0 renal, 96.1%; with COLO 205 colon it was 107%; in the assay with DU-145 prostate, 108%; with K-562 leukemia, 107%. Also, the growth is 101% with MALME-3M melanoma; 101% in the assay with MDA-MB-231 breast; 94.8% in the assay on SF-268 CNS; 102% in the assay on SF-295 CNS; 96.1% in the assay with SF-539 CNS; 102% with UACC-257 melanoma.
On to `N#Cc1cnc2ccc(-c3cnc4[nH]ncc4c3)cc2c1N1CCc2cc(F)c(Cl)cc21`, for which the growth with NCI-H23 lung was 7.08% (active); in the assay with NCI-H226 lung, -0.212% (active); with NCI-H322M lung, 15.3%; with HOP-62 NSCLC, 3.97% (active); with NCI-H460 lung, 3.18% (active); with HOP-92 NSCLC it was -7.43% (active). In addition, the growth was 1.37% (active) in the assay with NCI-H522 lung; 9.1% (active) in the assay on A549/ATCC NSCLC; 11% with 786-0 renal; 12% in the assay with COLO 205 colon; 7.85% (active) with DU-145 prostate; 16.6% in the assay with K-562 leukemia. The growth in the assay on MALME-3M melanoma is 0.688% (active); with MDA-MB-231 breast, 10.9%; in the assay on SF-268 CNS, 8.85% (active); in the assay with SF-295 CNS it was -18.8% (active); in the assay on SF-539 CNS, -27.1% (active); in the assay on UACC-257 melanoma it was 36%.
As for `Cc1ccc(-n2cc(/C=C/C(=O)c3ccc(O)cc3)c(-c3ccc(S(C)(=O)=O)cc3)n2)cc1`, the growth with NCI-H23 lung is 68.9%; in the assay on NCI-H226 lung it was 99.6%; with NCI-H322M lung it was 99.1%; with HOP-62 NSCLC, 76%; with NCI-H460 lung, 80.8%; in the assay on HOP-92 NSCLC, 110%. For the same compound, the growth is 58.9% in the assay on NCI-H522 lung; 102% with A549/ATCC NSCLC; 94.4% in the assay with 786-0 renal; 111% in the assay with COLO 205 colon; 82.8% in the assay with DU-145 prostate; 17.8% in the assay on K-562 leukemia. The growth in the assay with MALME-3M melanoma was 44.9%; in the assay on MDA-MB-231 breast it was 67.7%; with SF-268 CNS, 85.9%; in the assay on SF-295 CNS, 87.3%; in the assay with SF-539 CNS, 60.2%; in the assay on UACC-257 melanoma, 93.5%.
As to `C=C(C=O)[C@@H]1CC[C@]2(C)[C@H](CC=C3[C@H]4[C@@H](C)[C@H](C)CC[C@]4(C(=O)OC)CC[C@]32C)[C@@]1(C)CCC#N`, the growth with NCI-H23 lung was -6.81% (active); with NCI-H226 lung, -44.8% (active); with NCI-H322M lung, 32.9%; in the assay on HOP-62 NSCLC, 20.7%; with NCI-H460 lung it was 1.89% (active); with HOP-92 NSCLC it was -31.6% (active). Further, the growth was -1.56% (active) with NCI-H522 lung; 80.6% in the assay on A549/ATCC NSCLC; 5.57% (active) with 786-0 renal; 3.46% (active) with COLO 205 colon; 16.7% in the assay with DU-145 prostate; 8.57% (active) in the assay with K-562 leukemia. The growth with MALME-3M melanoma is -63.6% (active); with MDA-MB-231 breast it was -21.9% (active); in the assay with SF-268 CNS it was 20%; in the assay on SF-295 CNS, 7.53% (active); with SF-539 CNS it was -61.4% (active); with UACC-257 melanoma, -20.3% (active).
Regarding `CCN(CC)c1ccc2c(c1)Oc1nc(N)c(C#N)c(N)c1C2Sc1ccc(F)cc1` (centres undefined), the growth is -82.3% (active) in the assay with NCI-H23 lung; -84.8% (active) in the assay with NCI-H226 lung; -84.8% (active) with NCI-H322M lung; -15% (active) in the assay with HOP-62 NSCLC; -69.8% (active) in the assay with NCI-H460 lung; -36.7% (active) in the assay on HOP-92 NSCLC. For the same compound, the growth is -48.7% (active) in the assay on NCI-H522 lung; -39.6% (active) in the assay with A549/ATCC NSCLC; -83.8% (active) with 786-0 renal; -58.5% (active) in the assay on COLO 205 colon; -94.2% (active) in the assay with DU-145 prostate; 2.27% (active) in the assay on K-562 leukemia. The growth in the assay with MALME-3M melanoma was -45.6% (active); in the assay on MDA-MB-231 breast, -86% (active); with SF-268 CNS it was -44.7% (active); in the assay with SF-295 CNS it was -91.4% (active); in the assay with SF-539 CNS, -96.1% (active); in the assay on UACC-257 melanoma, -16.9% (active).
Regarding `N=c1c2cc(-c3ccccc3)oc2ncn1/N=C/c1ccc(Cl)cc1`, the growth is 97.8% with NCI-H23 lung; 71% in the assay on NCI-H226 lung; 90.9% in the assay with NCI-H322M lung; 82.6% in the assay with HOP-62 NSCLC; 6.07% (active) in the assay on NCI-H460 lung; 105% in the assay on HOP-92 NSCLC. Further, the growth in the assay on NCI-H522 lung is 91.6%; in the assay with A549/ATCC NSCLC, 41.7%; in the assay with 786-0 renal, 85.5%; with COLO 205 colon, 89.2%; in the assay on DU-145 prostate, 38.8%; with K-562 leukemia, 78.7%. Also, the growth in the assay with MALME-3M melanoma was 38.5%; in the assay with MDA-MB-231 breast, 96.3%; in the assay on SF-268 CNS, 76.3%; with SF-295 CNS it was 93.1%; in the assay with SF-539 CNS, 82.7%; in the assay with UACC-257 melanoma it was 95.1%.
On to `COc1cc2c(cc1OC)C(Sc1ccc(C)cc1)c1c(nc(N)c(C#N)c1N)O2` (centres undefined), for which the growth was -74.1% (active) in the assay with NCI-H23 lung; -1.22% (active) in the assay with NCI-H226 lung; -93.9% (active) in the assay with NCI-H322M lung; -1.58% (active) with HOP-62 NSCLC; -54.9% (active) in the assay with NCI-H460 lung; -31.8% (active) in the assay with HOP-92 NSCLC. Besides, the growth in the assay on NCI-H522 lung was -29% (active); with A549/ATCC NSCLC it was -38% (active); with 786-0 renal it was -78.9% (active); in the assay on COLO 205 colon, -28.5% (active); with DU-145 prostate it was -83% (active); in the assay with K-562 leukemia it was 4.48% (active). Besides, the growth in the assay on MALME-3M melanoma is -70.7% (active); in the assay with MDA-MB-231 breast it was -41.4% (active); in the assay with SF-268 CNS it was -54.5% (active); in the assay with SF-295 CNS, -84.1% (active); with SF-539 CNS, -86.3% (active); in the assay with UACC-257 melanoma it was -35.2% (active).
